Common to all, as to settings: concentration: 1 μM, replicates: in singlicate; n = 1
For assay [1], the system named is RIOK1.
The subject of assay [2] is RIOK2.
The test system of assay [3] is RIOK3.
Assay [4] relates to RIPK1.
Assay [5] has as its system RIPK2.
The test system of assay [6] is RIPK4.
In assay [7] the test system is RIPK5.
Assay [8] concerns ROCK1.
Assay [9] deals with ROCK2.
Assay [10] has as its system ROS1.
Assay [11] concerns RPS6KA4(Kin.Dom.1-N-terminal).
The test system of assay [12] is RPS6KA4(Kin.Dom.2-C-terminal).
The test system of assay [13] is RPS6KA5(Kin.Dom.1-N-terminal).
Assay [14] relates to RPS6KA5(Kin.Dom.2-C-terminal).
For assay [15], the system named is T1, RSK1(Kin.Dom.1-N-terminal).
T1 construct: gene RPS6KA1

Assay [16] deals with T2, RSK1(Kin.Dom.2-C-terminal).
T2 construct: gene RPS6KA1

Assay [17] relates to T3, RSK2(Kin.Dom.1-N-terminal).
T3 construct: gene RPS6KA3

Assay [18] concerns T4, RSK2(Kin.Dom.2-C-terminal).
T4 construct: gene RPS6KA3

In assay [19] the test system is T5, RSK3(Kin.Dom.1-N-terminal).
T5 construct: gene RPS6KA2

The subject of assay [20] is T6, RSK3(Kin.Dom.2-C-terminal).
T6 construct: gene RPS6KA2

Data on ten compounds can be found in article PMC5540273 (PLoS ONE, 2017).
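Note: KINOMEscan kinase panel screen.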

Consider `CN(C)c1ncnc2nc[nH]c12` [SKF-31736], for which the “%Inh” value in [1] amounted to 0%; in [2], 0%; in [3], 0%; in [4], 0%; in assay [5], 0%; in [6] it was 26%. For the same compound, the “%Inh” value in assay [7] is 10%; in assay [8], 58%; in [9] it was 31%; in [10], 0%; in [11], 1%; in assay [12] it was 0%. Moreover, the “%Inh” value in assay [13] is 0%; in assay [14] it was 11%; in assay [15], 0%; in assay [16], 0%; in assay [17], 39%; in assay [18], 0%. Besides, the “%Inh” value in [19] and in assay [20] was 0% throughout.
As to `CCNC(=O)/C=C/c1n[nH]c2cc(Sc3ccccc3C(=O)NC)ccc12`, the “%Inh” value in [1] was 0%; in [2] it was 7%; in assay [3], 0%; in [4] it was 0%; in assay [5], 29%; in [6] it was 4%. Besides, the “%Inh” value in assay [7] is given as 18%; in [8], 4%; in assay [9] it was 1%; in [10] it was 33%; in assay [11], 8%; in assay [12], 21%. In addition, the “%Inh” value in assay [13] turned out to be 4%; in assay [14] it was 0%; in [15], 24%; in [16], 15%; in [17] it was 8%; in assay [18], 0%. In addition, the “%Inh” value in [19] stood at 8%; in assay [20], 34%.
With `CN(c1ccc2c(c1)nc(NCc1ccccc1)n2C)c1ccnc(Nc2ccc(CS(C)(=O)=O)cc2)n1.Cl` [GW811603], the “%Inh” value in assay [1] turned out to be 50%; in assay [2], 0%; in [3], 44%; in assay [4] it was 100%; in assay [5], 0%; in [6], 49%. The “%Inh” value in assay [7] is listed as 24%; in assay [8] it was 20%; in assay [9], 47%; in assay [10], 57%; in assay [11], 7%; in assay [12], 0%. Further, the “%Inh” value in assay [13] came to 0%; in assay [14], 0%; in assay [15], 2%; in assay [16], 0%; in assay [17], 0%; in assay [18], 24%. In addition, the “%Inh” value in assay [19] was 0%; in assay [20] it was 23%.
As for `Cn1cc(-c2ccc3c(c2)CCN3C(=O)Cc2cc(F)cc(F)c2F)c2c(N)ncnc21` [GSK2634140], the “%Inh” value was 39% in assay [1]; 15% in assay [2]; 13% in assay [3]; 99.7% in assay [4]; 0% in assay [5]; 0% in assay [6]. In addition, the “%Inh” value came to 54% in assay [7]; 36% in [8]; 30% in [9]; 34% in assay [10]; 19% in [11]; 0% in assay [12]. Moreover, the “%Inh” value in [13] is listed as 20%; in assay [14], 0%; in assay [15], 21%; in [16] it was 0%; in assay [17] it was 12%; in assay [18] it was 0%. Besides, the “%Inh” value is 12% in [19] and 0% in [20].
In the case of `Nc1cccc(-c2ccc3c(N)n[nH]c3c2)c1` [GSK2193613], the “%Inh” value in [1] is on record as 93.9%; in [2], 64%; in [3], 55%; in assay [4], 0%; in assay [5] it was 0%; in [6] it was 49%. Moreover, the “%Inh” value in assay [7] worked out at 0%; in assay [8] it was 42%; in assay [9], 48%; in assay [10], 17%; in [11], 12%; in assay [12] it was 8%. For the same compound, the “%Inh” value amounted to 35% in [13]; 0% in [14]; 13% in [15]; 1% in assay [16]; 1% in [17]; 6% in assay [18]. Also, the “%Inh” value worked out at 7% in assay [19] and 8% in [20].
In the case of `Cc1cc(-c2c(-c3ccc(F)cc3)ncn2CCCN2CCOCC2)nc(N)n1` [SB-222517], the “%Inh” value is on record as 10% in assay [1]; 0% in assay [2]; 11% in [3]; 0% in assay [4]; 0% in [5]; 14% in [6]. Also, the “%Inh” value in [7] is given as 11%; in [8] it was 29%; in assay [9], 0%; in assay [10], 19%; in assay [11], 18%; in [12] it was 0%. Besides, the “%Inh” value in [13] was 23%; in [14], 4%; in assay [15], 30%; in assay [16] it was 49%; in assay [17], 34%; in [18], 0%. Besides, the results for the “%Inh” value in assay [19] and in assay [20] were 9% and 21%, respectively.
Take `COC(=O)Nc1nc2ccc(Oc3ccc(CC(=O)Nc4cc(C(F)(F)F)ccc4F)cc3)cc2[nH]1` [GW680903]: the “%Inh” value in assay [1] is on record as 0%; in assay [2], 0%; in assay [3] it was 8%; in assay [4] it was 84%; in assay [5], 48%; in assay [6] it was 8%. Also, the “%Inh” value is reported as 0% in [7]; 31% in assay [8]; 12% in [9]; 0% in [10]; 0% in [11]; 0% in [12]. In addition, the “%Inh” value in assay [13] is 1%; in assay [14], 0%; in [15] it was 65%; in assay [16] it was 4%; in assay [17], 0%; in [18], 5%. Besides, the entries for the “%Inh” value in assay [19] and in assay [20] were 4% and 0%, respectively.
Consider `Nc1ncc(-c2cn[nH]c2)c2scc(-c3ccc4c(c3)CCN4C(=O)Cc3ccccc3)c12` [GSK2593067], for which the “%Inh” value in [1] amounted to 75%; in assay [2], 86%; in assay [3], 57%; in [4], 100%; in assay [5], 94.6%; in [6], 0%. For the same compound, the “%Inh” value was determined as 10% in assay [7]; 41% in [8]; 36% in assay [9]; 9% in [10]; 37% in assay [11]; 0% in [12]. For the same compound, the “%Inh” value in assay [13] worked out at 24%; in assay [14], 0%; in [15], 22%; in assay [16], 2%; in assay [17], 0%; in [18], 2%. Besides, the “%Inh” value in assay [19] turned out to be 31%; in assay [20], 0%.
With `O=C(O)C(F)(F)F.O=c1[nH]ccc2nc(N[C@@H]3CCNC3)nc(Nc3cc(Cl)cc(Cl)c3)c12` [GSK2188764], the “%Inh” value turned out to be 97.4% in assay [1]; 29% in [2]; 100% in [3]; 16% in [4]; 30% in [5]; 44% in assay [6]. Further, the “%Inh” value in [7] amounted to 10%; in assay [8], 99.5%; in [9], 99.7%; in assay [10], 0%; in [11], 94.6%; in assay [12], 99.9%. The “%Inh” value worked out at 65% in assay [13]; 86% in assay [14]; 96.7% in assay [15]; 64% in assay [16]; 98.3% in assay [17]; 30% in [18]. Moreover, the “%Inh” value in [19] was 94.8%; in [20] it was 55%.
Regarding `CC(=O)Nc1cn2nc(Oc3cccc(NC(=O)c4cccc(C(F)(F)F)c4)c3)ccc2n1`, the “%Inh” value worked out at 0% in assay [1]; 0% in [2]; 39% in assay [3]; 0% in assay [4]; 67% in assay [5]; 0% in assay [6]. Also, the “%Inh” value in [7] came out at 0%; in assay [8] it was 0%; in [9] it was 0%; in assay [10] it was 0%; in assay [11] it was 47%; in [12], 0%. The “%Inh” value was determined as 0% in assay [13]; 6% in assay [14]; 0% in assay [15]; 0% in assay [16]; 0% in assay [17]; 30% in assay [18]. In addition, the “%Inh” value is 0% in [19] and 5% in assay [20].
